# Assay results published in a collection of fitness landscapes (doi:10.1016/j.celrep.2020.107928).
# Over roughly 81,000 sequences, “one-hybrid fitness for binding parS DNA” has its median near -0.17; the highest 2% begin near 0.51. Only a selection was taken, and the highest values are over-represented in it overall.
# B1: Caulobacter ParB omega fusion; a variant is named by its letters at X, in order, B8GW30 (parent)
# chain: MESVVVGEPGMSEGRRGLGRGLSALLGEVDAAPAQAPGEQLGGSREAPIEILQRNPDQPRRTFREEDLEDLSNSIREKGVLQPILVRPSPDTAGEYQIVAGERAWRAAQRAGLKTVPIMVRELDDLAVLEIGIIENVQRADLNVLEEALSYKVLMEKFERTQENIAQTIGKSXSHVANXMRLLXLPDEVQSYLVSGELTAXHARAIAAAADPVALAKQIIEGGLSVRETEALARKAPNLSAGKSKGGRPPRVKDTDTQALESDLSSVLGLDVSIDHRGSTGTLTITYATLEQLDDLCNRLTRGI
# Variants of: B1
# Assay: one-hybrid fitness for binding parS DNA (scaled: cognate 1, non-cognate 0); higher = stronger binding
# Conditions: with parS DNA site
# In short: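 Fitness here means the log change in variant-to-wild-type read ratio between plasmids sequenced before and after selection. That scale was set so cognate equals 1 and non-cognate equals 0. The selection was a bacterial one-hybrid screen of Caulobacter ParB libraries, four specificity codons randomised, in E. coli USO carrying a HIS3 reporter with the site 19 bp from the promoter, grown 48 hours at 37°C on M9-minus-histidine with 0.1 mM IPTG and 5 mM 3-AT.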
row,Variant,one-hybrid fitness for binding parS DNA
1,NELG,≤ 0.2
2,VCTS,≤ 0.2
3,QDQT,≤ 0.2
4,APQI,≤ 0.2
5,TGHY,≤ 0.2
6,LTYE,≤ 0.2
7,FDTS,≤ 0.2
8,VQYL,≤ 0.2
9,GTNP,≤ 0.2
10,RCGY,0.43
11,RSGS,0.983
12,RSGN,0.46
13,RIGY,0.51
14,RSGD,≤ 0.2
15,LCDD,≤ 0.2
16,TNCY,≤ 0.2
17,FSDT,≤ 0.2
18,KCRM,≤ 0.2
19,RMIT,0.752
20,RMPR,≤ 0.2
21,RMIQ,≤ 0.2
22,RMPH,≤ 0.2
23,RMIK,≤ 0.2
24,RMPT,0.625
25,VQYW,≤ 0.2

row,Variant,one-hybrid fitness for binding parS DNA
1,INEC,≤ 0.2
2,RQWY,0.418
3,TEPE,≤ 0.2
4,RSAH,0.226
5,RSAC,0.932
6,RPAC,≤ 0.2
7,REAC,≤ 0.2
8,RSAN,0.426
9,RCAC,1.02
10,IILS,≤ 0.2
11,TCRI,≤ 0.2
12,KHHT,≤ 0.2
13,HMNT,≤ 0.2
14,RTIG,0.98
15,RTPQ,≤ 0.2
16,RTIF,0.233
17,RTIK,≤ 0.2
18,RTPG,0.764
19,RTPP,≤ 0.2
20,KRWW,≤ 0.2
21,KLNR,≤ 0.2
22,RHFA,0.516
23,NHAA,≤ 0.2
24,RHAA,0.534
25,VDYT,≤ 0.2

row,Variant,one-hybrid fitness for binding parS DNA
1,NQNT,≤ 0.2
2,HAPR,≤ 0.2
3,EKTR,≤ 0.2
4,DHKA,≤ 0.2
5,RHKA,0.692
6,RCKA,0.844
7,RHVA,0.499
8,RWKA,0.574
9,RGKA,0.475
10,RWVA,0.329
11,PFKA,≤ 0.2
12,RFVA,0.44
13,RPKA,≤ 0.2
14,RWYA,0.348
15,RFKA,0.571
16,KSVS,≤ 0.2
17,ATSF,≤ 0.2
18,PVTI,≤ 0.2
19,GNRN,≤ 0.2
20,MTHT,≤ 0.2
21,IATE,≤ 0.2
22,RDKA,≤ 0.2
23,RSKA,0.716
24,REKA,≤ 0.2
25,QRTQ,≤ 0.2

row,Variant,one-hybrid fitness for binding parS DNA
1,GFIG,≤ 0.2
2,RLSM,0.329
3,RLRT,0.834
4,RLWT,0.889
5,RLGR,≤ 0.2
6,RLGF,0.278
7,RLRR,≤ 0.2
8,RLST,0.939
9,RLRM,0.376
10,RLWH,0.3
11,RLSK,≤ 0.2
12,RLGT,0.925
13,RLWP,0.201
14,FKLC,≤ 0.2
15,YRAS,0.283
16,WVWC,≤ 0.2
17,TRNR,≤ 0.2
18,QCLA,≤ 0.2
19,HCDK,≤ 0.2
20,RLYQ,≤ 0.2
21,RLQT,0.946
22,RLYT,0.943
23,RLLD,0.231
24,RLCP,≤ 0.2
25,RLQF,0.229

row,Variant,one-hybrid fitness for binding parS DNA
1,RLLP,≤ 0.2
2,RLCT,0.923
3,RLYM,0.364
4,RLCD,≤ 0.2
5,RLQK,≤ 0.2
6,RLLT,0.961
7,YINM,≤ 0.2
8,QHNA,≤ 0.2
9,HQSH,≤ 0.2
10,KQRG,≤ 0.2
11,FYRR,≤ 0.2
12,EMVC,≤ 0.2
13,TCPF,≤ 0.2
14,RLHR,≤ 0.2
15,RLHY,0.473
16,RLHT,0.937
17,RHNG,0.953
18,RHIG,0.705
19,RHNF,≤ 0.2
20,RHYG,0.95
21,RHPG,0.451
22,RHYD,≤ 0.2
23,REQG,≤ 0.2
24,RHNR,≤ 0.2
25,RHIF,≤ 0.2

row,Variant,one-hybrid fitness for binding parS DNA
1,RHQG,0.973
2,RHYP,≤ 0.2
3,RHQR,≤ 0.2
4,HCSV,≤ 0.2
5,DCCS,≤ 0.2
6,HYWT,≤ 0.2
7,QSAL,≤ 0.2
8,FRKP,≤ 0.2
9,GIVG,≤ 0.2
10,PFTT,≤ 0.2
11,ALPV,≤ 0.2
12,QCAF,≤ 0.2
13,RHCG,0.95
14,RHDD,≤ 0.2
15,RHCK,≤ 0.2
16,RHHK,≤ 0.2
17,RHDG,0.917
18,RHCM,≤ 0.2
19,RHHG,0.967
20,RHLG,0.967
21,RHLF,0.23
22,RHLQ,≤ 0.2
23,RHHQ,≤ 0.2
24,RHDN,0.33
25,KRLV,≤ 0.2

row,Variant,one-hybrid fitness for binding parS DNA
1,YFQT,≤ 0.2
2,TWNC,≤ 0.2
3,KIDC,≤ 0.2
4,YREL,≤ 0.2
5,QRPG,≤ 0.2
6,ANRV,≤ 0.2
7,RHSG,0.958
8,RHGH,≤ 0.2
9,RHSR,≤ 0.2
10,RHRH,0.232
11,RHRP,≤ 0.2
12,RHGP,≤ 0.2
13,RHSQ,≤ 0.2
14,RHGG,0.939
15,RHRG,0.903
16,KVHG,≤ 0.2
17,IAKA,≤ 0.2
18,MESK,≤ 0.2
19,TRMT,≤ 0.2
20,GQVV,≤ 0.2
21,AIVR,≤ 0.2
22,KQMS,≤ 0.2
23,GWHV,≤ 0.2
24,VEGN,≤ 0.2
25,TSSY,≤ 0.2

row,Variant,one-hybrid fitness for binding parS DNA
1,ALYA,≤ 0.2
2,DLCA,≤ 0.2
3,NLCA,≤ 0.2
4,NLNA,≤ 0.2
5,DLDA,≤ 0.2
6,RLCA,0.609
7,RLYA,0.607
8,DLYA,≤ 0.2
9,RLDA,0.588
10,RLNA,0.62
11,RDNA,≤ 0.2
12,ASVG,≤ 0.2
13,YGDG,≤ 0.2
14,VARP,≤ 0.2
15,TRNE,≤ 0.2
16,SERK,≤ 0.2
17,TYPS,≤ 0.2
18,QKME,≤ 0.2
19,QGRS,≤ 0.2
20,LGAW,≤ 0.2
